Screening data deposited in PubChem by National Center for Advancing Translational Sciences (NCATS).
In the library only some 21% were active in any assay of this set; here they are far more common.
Pf growth 96h – inhibits malaria parasite growth, 96 h. P. falciparum luciferase reporter growth, 96 h. Potency, µM (series often up to 28.7 µM), for inactives: at the highest dose activity change, negative = inhibition, usual class: inhibitors. 6.9% of 320,000 active; note: potency is the fitted concentration of half-maximal effect; % is set by controls: 0 for no effect and ±100 for the full control effect
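Two-generation exposure (96 h) targets delayed-death phenotype. Reporter parasites carrying integrated firefly luciferase, in red cells at 2% hematocrit and 0.05% parasitemia final, kept at 37 C, 5% CO2; luminescence loss indicates inhibition.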
Shiga toxin inh – Shiga toxin inhibition; Vero cells, Shiga toxin protein synthesis inhibition reporter; inhibition, % at 38.7 µM; 9.2% of 290,000 active; in the data active = inhibition mostly above about 28%, no sharp cut-off; inactive = mostly below about 43%; note: 0% is about no effect
CHX counter – affects cycloheximide protein synthesis inhibition readout, counter-screen; cell reporter, cycloheximide protein synthesis inhibition counterscreen; max response, %; 12% of 300,000 active; AID 2314; in the data active = max response mostly above about 13%, no sharp cut-off; inactive = mostly below about 14%; note: read at 38.3 µM for the half of the compounds with a filed dose; 0% is about no effect
Pf growth 48h – inhibits P. falciparum growth in the first generation, 48 h; P. falciparum luciferase growth in erythrocytes, 48 h; 5.9% of 310,000 active; AID 504832; Potency, µM (highest dose often 28.7 µM), inactives show top-dose activity change, negative = inhibition, actives largely listed as inhibitors; note: potency is the fitted concentration of half-maximal effect; % is set by controls: 0 for no effect and ±100 for the full control effect
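Luciferase-expressing P. falciparum in infected erythrocytes (2% hematocrit, 0.1% parasitemia final) in RPMI 1640/0.5% Albumax were exposed to compound for 48 hours at 37 C, 5% CO2; growth read as luminescence.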
* marks the source's active call; other numbers are inactive results; i = inactive; ? = inconclusive; nt = not tested or not shown; + = active, no number; ! = not active in a repeat; [ ] = dose if it differs, or a comment. Unless noted, calls come from the whole dose curve; as a rule, active = well fitted inhibition curve with a large enough effect; inconclusive = small, poorly fitted or top-dose-only effect, or another doubt; inactive = no such curve, though single readings can be large or run the other way.

SMILES	Pf growth 96h	Shiga toxin inh	CHX counter	Pf growth 48h
Cc1cccc(NC(=O)c2c(C)nc3ccccn23)c1	-17.3%	79.9*	28.7*	95.0%
O=C(N/N=C/c1ccc(OC2CSC2)cc1)c1ccccc1	?	127.2*	50.2*	11.7µM*
CN(C)c1ccc(C(=O)NCCCSc2ccccc2)cc1	8.7%	31.4	8.9	-1.0%
CN1C2CCC1CC(OC(c1ccccc1)c1ccccc1)C2 (stereo not given)	9.53µM*!	-8.4	-3.3	12µM*
CCCn1c(=O)c2ccccc2n2c(SCCOc3ccc(Cl)cc3)nnc12	27.2%	69.8*	13.4	26.5%
Cc1ccc(S(=O)(=O)N(Cc2ccc(C(F)(F)F)cc2)C(=O)N2CCN(C)CC2)cc1	28.5%	nt	nt	-1.4%
COCc1ccc(CN2CCCC(C(=O)c3sccc3C)C2)o1 (stereo not given)	14.7µM*	-9.4	1.0	14.4%
CC(C)c1ccc(-n2nc3ccc(N)cc3n2)cc1	?	77.1*	68.3*	-3.7%
COc1cc2c(cc1O)[C@@H]1Cc3ccc(OC)c(O)c3CN1CC2	6.57µM*	nt	nt	11.7µM*
Cc1csc2c(=O)sc(NC(=O)c3ccc(F)cc3)nc12	26.0%	13.7	-2.6	22.3%
C=CCn1cccc(C(=O)Nc2ccc(C)cc2)c1=O	187.8%	102.0*	76.6*	nt
CCC1CCCCN1CCCNC(=O)c1ccc(CS(=O)(=O)c2ccccc2OC)o1 (stereo not given)	11.9%	-3.3	1.9	15.6%
Nc1cccc(C(=O)Nc2ccc(N)cc2Cl)c1	7.0%	23.9	15.1	30.1%
O=C1NCCCN1Cc1ccc(F)cc1	13.3%	-3.9	-0.9	nt
Cc1nc2ncnn2c(N2CCN(C(c3ccccc3)c3ccccc3)CC2)c1C	0.37µM*	11.1	-2.5	?
CC(=O)c1cccc(Nc2cc(C)nc3ccccc23)c1	-26.7%	10.7	2.1	17.6%
O=C([C@H](Cc1ccccc1)NS(=O)(=O)c1ccc(Cl)cc1)N1CC[C@@]2(O)CCCC[C@H]2C1	?	-3.3	-1.6	13.1µM*
CCCCNC(=O)c1cc2c(C)cc(C)cc2[nH]1	-7.8%	-1.0	1.9	?
COc1cc2c(cc1OC)CN(C(=O)c1ccc(OC)c(S(=O)(=O)N3CCCC3)c1)CC2	?	nt	nt	11.7µM*
Cc1ccc(NC(=O)CN2C(=O)NC(Cc3c[nH]c4ccccc34)C2=O)cc1S(=O)(=O)N1CCCCC1 (stereo not given)	?	-11.1	-3.1	-12.4%
CCOC(=O)CN1C2=NCCN2c2ccccc21	nt	-6.3	-2.9	23.3%
Cc1cc(Oc2ccccc2F)nc(NCc2ccccc2)n1	34.5%	16.4	-1.9	-4.2%
Cc1cccc(CN2CCCC(C(=O)c3ccc(C(F)(F)F)cc3)C2)n1 (stereo not given)	11.7µM*	-4.3	0.4	2.33µM*
Cc1ccccc1C(=O)Nc1cccc(N)c1	nt	30.5*	17.6*	31.8%
O=[N+]([O-])c1ccc(CSC2=NCCS2)cc1	-2.8%	nt	26.8*	31.9%
SMILES	Pf growth 96h	Shiga toxin inh	CHX counter	Pf growth 48h
CCOC(=O)c1nnn(-c2nonc2N)c1-c1ccc(Cl)cc1	?	-7.4	4.9	11.7µM*
CN1[C@@H]2CC[C@H]1CC(OC(c1ccccc1)c1ccccc1)C2 (stereo not given in full)	4.78µM*	-4.1	11.1	16.9µM*
Cc1ccc(N2CCCn3c2nc2c3c(=O)n(CC(=O)OCc3ccccc3)c(=O)n2C)cc1C	5.22µM*	-5.6	-1.3	11.7µM*
Cc1cc(C)c(C)c(OCCCCN2CCCCC2)c1	0.0%	-18.2	-2.0	0.0%
Cc1cc2nnc(SCC(=O)NCC3CCCO3)n2c2ccccc12 (stereo not given)	-127.8%[5.75 µM]	-5.5	-2.1	-35.4%[5.75 µM]
O=C(O)c1cc(=O)c2c3nc4ccccc4oc-3cc(=O)c2[nH]1	6.7%	nt	nt	?
Cc1ccc(NC(=O)Nc2c(C)[nH]c(=O)[nH]c2=O)cc1Cl	87.9%	3.6	0.5	nt
O=C(NCCc1ccccc1)C(=O)NN=C1CCCC1	-0.2%	-8.5	-2.4	3.4%
O=C(CSc1nnc(NC(=O)C2CC2)s1)Nc1ccccc1C(F)(F)F	176.2%	4.0	-8.4	-3.1%
COc1ccc(OC)c2c(C)c(C)[nH]c12	0.0%	23.3	4.5	?
O=C1CC(O)(C(F)(F)F)Oc2c1ccc1ccccc21 (stereo not given)	nt	78.9	19.1*	22.0%
COc1ccccc1NC(=O)COc1ccccc1C(=O)c1cnn(-c2ccccc2)c1	?	24.5	46.6*	89.7%
COC(=O)C1=C(c2ccccc2OCc2ccccc2)C[C@@H]2CC[C@H]1N2C(=O)NCCN1CCOCC1	4.65µM*	nt	nt	?
Nc1cc2ccncc2c2ccccc12	?	-9.2	-1.3	0.117µM*
O=C(NNC(=O)c1ccc(S(=O)(=O)N2CCCC2)cc1)c1ccc(Br)cc1	-0.6%	nt	nt	?
COc1cc(/C=N/NC(=O)/C(=C\c2ccc3c(c2)OCO3)NC(=O)c2ccccc2)ccc1O	?	8.4	-0.7	0.6%
COc1ccccc1CNC(c1ccccc1)c1ccccc1	?	-7.5	-5.3	0.0%
Oc1ccc(N2CCN(Cc3ccc(OCCCN4CCCCC4)cc3)CC2)cc1	?	-3.0	-2.2	5.8%[5.75 µM]
O=C(CCc1ccc(CCC(=O)c2cccs2)s1)c1cccs1	9.2%	52.7*	22.1*	46.3%
COc1ccccc1NC(=O)COc1cccc2c1CCNC2=O	-17.4%	nt	nt	?
Cc1cccc(NC(=O)CSc2nnc(CNC(=O)c3ccc(S(=O)(=O)N(C)C)cc3)n2-c2cccc(C)c2)c1	7.38µM*	6.1	0.7	?
O=C(CN1C(=O)NC2(CCCCCC2)C1=O)NCCc1ccccc1	11.3%	nt	nt	?
Cc1ccc(-c2cc(NC(=O)c3ccccc3[N+](=O)[O-])n[nH]2)cc1	?	68.0*	13.2*	0.0%
CCOc1ccc(CCNC(=O)c2sc3nc4n(c(=O)c3c2C)CCC4)cc1	?	-10.6	7.2	-8.9%
CC(C)NC(=O)c1sc2nc3c(c(-c4cccs4)c2c1N)CN(C)CC3	-17.3%	-18.1	2.7	nt
SMILES	Pf growth 96h	Shiga toxin inh	CHX counter	Pf growth 48h
COc1ccc(NC(=O)CN2C(=O)COc3ccc(S(=O)(=O)N4CCCCC4)cc32)c(OC)c1	?	-2.8	5.5	?
COc1ccc2c(=O)c3c(=O)n(Cc4ccco4)c(-c4cc(OC)c(OC)c(OC)c4)nc3oc2c1	1.65µM*	14.1	1.1	1.85µM*
Oc1cccc[c]1[Hg][Cl]	1.07µM*	nt	nt	1.07µM*
N=c1oc2ccccc2cc1C(=O)Nc1ccc(F)cc1	7.9%	92.2*	29.5*	3.5%[0.00184 µM]
COc1ccc(OCC(O)CNS(=O)(=O)c2ccc(NC(C)=O)cc2)cc1 (stereo not given)	?	-7.1	-0.7	?
COc1cccc(-c2noc(C3CCCN(C(=O)Cc4ccccc4)C3)n2)c1 (stereo not given)	7.8%	24.1	22.5*	22.1%
Cc1cc(=O)[nH]c(N/N=C/c2ccc(N(C)C)cc2)n1	?	49.6*	24.2*	43.5%
O=C(c1ccco1)N(CCC(c1ccccc1)c1ccco1)Cc1ccc(F)cc1 (stereo not given)	?	20.2	21.9*	?
CCc1ccc(NC(=O)COc2ccc(F)cc2C(=O)c2cnn(-c3ccccc3)c2)cc1	?	+	27.3*	?
